Max response, negative = inhibition and Potency data for 54 molecules are collected here from PubChem BioAssay AID1476 (National Center for Advancing Translational Sciences (NCATS), 2009).

SMILES strings stand for the structures. Where “and” joins values, the source holds several entries; their conditions need not be identical. Equal entries are not always repeated. About 4,500 (2.2%) of roughly 200,000 compounds were called active. Not shown: some 12% with an inconclusive outcome. The list comes from a sample in which actives are over-represented; it also holds similar structures and randomly drawn compounds. A structure can be active in one record and inactive in another. Values without a mark were called inactive. Calls follow the shape of the dose curve; as a rule, active = well fitted inhibition curve with a large enough effect; inconclusive = small, poorly fitted or top-dose-only effect, or effect the other way; inactive = flat fitted curve, though single readings scatter.
Potency is read from the fitted curve at half-maximal effect.

In the assay the target is Cruzipain (Trypanosoma cruzi) (UniProt P25779). Nature of the assay: qHTS Assay for Promiscuous and Specific Inhibitors of Cruzain (without detergent). Also: nearly all actives have a fitted effect of over 40% in size.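 As to Max response, negative = inhibition: plate controls were enzyme without inhibitor for no effect and buffer without enzyme for full effect.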 To be noted: purified cruzain, Z-FR-AMC fluorescence, no detergent. In outline: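 Detergent-free condition (0.00005% Triton X-100) in acetate buffer pH 5.5 with DTT. 1.5 nM enzyme and compound were pre-mixed 15 min, then 2 uM Z-FR-AMC substrate added; reaction progress from fluorescence change between first and third reads (60 s).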
Cruzipain (Trypanosoma cruzi), sequence (P25779 123-467 limits assumed): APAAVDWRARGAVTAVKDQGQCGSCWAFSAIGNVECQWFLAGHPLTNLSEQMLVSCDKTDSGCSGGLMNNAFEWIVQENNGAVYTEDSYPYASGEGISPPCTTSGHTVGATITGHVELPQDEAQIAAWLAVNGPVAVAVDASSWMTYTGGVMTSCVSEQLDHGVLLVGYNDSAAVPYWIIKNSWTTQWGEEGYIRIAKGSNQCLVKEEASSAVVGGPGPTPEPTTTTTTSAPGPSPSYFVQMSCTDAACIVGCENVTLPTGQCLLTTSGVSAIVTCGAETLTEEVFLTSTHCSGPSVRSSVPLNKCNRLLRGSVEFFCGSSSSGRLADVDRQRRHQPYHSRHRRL
(In general: In qHTS, concentration-response curves come from the screen itself.)
On to `CCc1nnc(SCc2nc(-c3cccc(C)c3)oc2C)c2cc3sc(C)cc3n12`, for which the max response, negative = inhibition was -17.8%. Same read-out and setting: as for `COc1ccc2oc(-c3ccc(C)c(NC(=O)c4sc5ccccc5c4Cl)c3)nc2c1`, the figure is -7.77%. As for `CCOC(=O)c1c(NC(=S)NC(=O)/C=C/c2cccs2)sc(C)c1C`, the Potency is 10 µM (active). Turning to `CN1CCN(C(CNC(=O)c2ccccc2F)c2ccc3c(c2)OCO3)CC1` (stereo unspecified), the max response, negative = inhibition is 7.63%. As for `COc1ccc(C2=NS(=O)(=O)N(C)C(C(=O)NC(C)c3ccccc3)=C2)cc1` (stereo unspecified), the max response, negative = inhibition is -27.6%. For the molecule `CCC(=O)N1CCc2cc(S(=O)(=O)NCCC(=O)Nc3cccc(C)c3C)ccc21`, the max response, negative = inhibition was -1.54%. For the molecule `CCOC(=O)C1CCCN(C(=O)c2ccc(-n3ccc4ccccc43)s2)C1` (stereo unspecified), the max response, negative = inhibition is 13.4%. Same read-out and setting: the figure for `O=C(Nc1c2c(nc3ccccc13)CCCC2)c1ccccc1Br` is 6.61%; for `COc1ccc(C2CC(=O)n3c(nc4ccccc43)S2)cc1OC` (stereo unspecified) it is 0.892%. For the molecule `COc1c(Cl)cc(Cl)cc1C(=O)Nc1cccc2cccnc12`, the max response, negative = inhibition was -4.23%.

Consider `CCc1ccccc1OCCSc1nc(-c2cccs2)nc2cc(=O)[nH]n12`, for which the Potency is 3.16 µM (active).

As to `Oc1ccc(O)c2c(O)cccc12`, the Potency is 12.6 µM (active). As to `Cc1c(C)n(Cc2ccc(Cl)cc2)c2ccc(C(=O)NCCc3ccc(S(N)(=O)=O)cc3)cc12`, the max response, negative = inhibition is -27.4%. As for `COc1cccc(CNC(=O)c2ccc3c(c2)N(Cc2ccc(C(F)(F)F)cc2)C(=O)c2ccccc2S3)c1OC`, the Potency is 10 µM (active).

Regarding `Fc1ccc(CN2CCc3nc(Nc4ccccc4)ncc3C2)cc1F`, the max response, negative = inhibition is -18.7%.

In the case of `COc1ccc(CCNC(=O)CCc2c(C)nc3c(c(C)nn3-c3ccc(C)c(C)c3)c2C)c(OC)c1OC`, the max response, negative = inhibition was 0.259%. Still for that read-out and setting: the figure for `O=C(C(=O)N1CCc2ccccc2C1)N1CCc2ccccc2C1` is -0.495%. With `CC(=O)c1c(O)c(C)c(O)c(Cc2c(O)c3c(c(C(=O)/C=C/c4ccccc4)c2O)OC(C)(C)C=C3)c1O`, the Potency was 7.94 µM (active) and the max response, negative = inhibition was 24.8%. For `O=C(CC1C(=O)N(c2ccccc2)C(=O)N1CCc1cccs1)Nc1ccc(F)cc1` (stereo unspecified), the max response, negative = inhibition was 2.56%. Still for that read-out and setting: as for `CCc1ccc2c(c1)C1(NN=C(c3ccccc3)S1)C(=O)N2` (stereo unspecified), the figure is -24.1%; as for `Cc1nn(C)cc1C(=O)NNC(=S)Nc1ccc(Cl)cc1`, -0.36%.

On to `CCOC(=O)c1cc2c(=O)n3ccccc3nc2n(CCCOC)c1=NC(=O)C(C)(C)Oc1ccc(Cl)cc1`, for which the max response, negative = inhibition is 4%. For `Cc1ccc(S(=O)(=O)n2nc(C)c(S(=O)(=O)N3CCCCCC3)c2C)cc1`, the max response, negative = inhibition was -10.4%. The same measure, in the same setting: the figure for `COc1ccc(C2C(=O)N(C3CCCCCC3)CC(=O)N2CCc2ccc(Cl)cc2)cc1OC` (stereo unspecified) is 10.9%; for `Cc1ccc(CNC(=O)CCc2c(C)nn(-c3ccc(N4CCCC4)nn3)c2C)cc1` it is -1.47%. For `CCOC(=O)c1c(NC(=O)/C=C/c2ccc(OC)cc2)sc2c1CCC(C)C2` (stereo unspecified), the max response, negative = inhibition is -18.7%. On the same count and under the same terms, as for `COc1ccc(CNC(=O)c2cc3cccc(OC)c3oc2=O)cc1`, the figure is -1.78%; as for `O=C(c1ccc2c(c1)N(Cc1ccccc1)C(=O)c1ccccc1S2(=O)=O)N1CCC(Cc2ccccc2)CC1`, 1.2%.

As for `NS(=O)(=O)c1ccc(NC(=O)COC(=O)c2c3c(nc4ccccc24)/C(=C\c2ccc4c(c2)OCO4)CCC3)cc1`, the Potency is 20 µM (active). Turning to `CC(C)(C)OC(=O)N1CCC(c2c(C(=O)NCCc3ccsc3)cnn2-c2ccc(F)cc2F)CC1`, the max response, negative = inhibition is -13.2%. On the same count and under the same terms, the figure for `COc1ccc(CCNC(=O)c2cnc3sc(N4CCCCCC4)nn3c2=O)cc1OC` is 2.6%.

Take `CCS(=O)(=O)N1CCc2cc(C(=O)NCc3ccc(OC)cc3)ccc21`: the max response, negative = inhibition was -7.6%.

Turning to `Cc1csc(NC(=O)c2ccc(-c3ccc(Cl)cc3Cl)o2)n1`, the Potency is 10 µM (active). Consider `C[C@@H]1C(c2ccc(F)cc2)=NN(c2ccc(Br)cc2)[C@H]1C(=O)N1CCOC1=O`, for which the Potency was 22.4 µM (active). Consider `CCOC(=O)c1sc(=S)n2c1[nH]c(=O)c1ccc(C(=O)OC)cc12`, for which the Potency was 25.1 µM (active). In the case of `CCC1=Nc2cc(C(=O)NCC(C)c3ccccc3)ccc2Sc2ccc(C)cc21` (stereo unspecified), the Potency was 12.6 µM (active). Take `Oc1c(Cl)cc(Cl)c(Cl)c1Cc1c(O)c(Cl)cc(Cl)c1Cl`: the Potency was 31.6 µM (active) and 25.1 µM (active); the max response, negative = inhibition was -18.2%.

`O=C(Nc1c(C(=O)N2CCN(c3ccc(F)cc3)CC2)oc2ccccc12)c1ccco1`: the max response, negative = inhibition is -12.7%.

With `CCC(=O)Nc1ccc2nc(SCC(=O)N3CCc4ccccc43)sc2c1`, the max response, negative = inhibition is 26.9%. Still for that read-out and setting: as for `Cc1cc(Cl)ccc1NC(=O)Cc1ccc(NC(=O)N2CCCCc3ccccc32)cc1`, the figure is 8.39%. Take `Cc1cccc(CSc2nc3ccncc3n2Cc2ccc(C(=O)O)cc2)c1`: the max response, negative = inhibition is -13.3%. The same measure, in the same setting: as for `Cc1ccc(F)cc1S(=O)(=O)N1CCC(c2nc3ccccc3s2)CC1`, the figure is -6.75%; as for `COC(=O)c1ccc(C2NC(=O)NC(C)=C2C(=O)N(C)C)cc1` (stereo unspecified), -7.98%; as for `NC(=O)CSc1nc2c(oc3ccccc32)c(=O)n1Cc1ccccc1`, 1.12%. On the same count and under the same terms, as for `CCOC(=O)c1ccc(NC(=O)CC2C(=O)N(c3cccc(OC)c3)C(=O)N2C2CCCCC2)cc1` (stereo unspecified), the figure is -1.66%; as for `CC(=O)c1cccc(NC(=O)c2nc(-c3ccccc3)n(-c3cccc(C)c3)n2)c1`, -26.5%. Take `Cc1occc1C(=O)Nc1nnc(-c2ccncc2)s1`: the max response, negative = inhibition was -3.11%. As for `COc1ccc(CCNc2ncnc3onc(-c4ccc(Cl)cc4)c23)c(OC)c1`, the max response, negative = inhibition was -2.97%. Turning to `CCCc1nnc(NC(=O)c2cccs2)s1`, the max response, negative = inhibition was 0.875%. Consider `Cc1ccc(-n2nc(C)c(C(=O)O)c2-n2cccc2)cc1`, for which the max response, negative = inhibition is 1.25%. Still for that read-out and setting: as for `COc1ccc(CNC(=O)CSCc2nc(-c3ccccc3F)oc2C)cc1`, the figure is -2.99%; as for `O=C(NCc1ccc2c(c1)CCN2C(=O)c1ccccc1)Nc1cc(F)ccc1F`, -19.6%. Same read-out and setting: as for `O=C(Nc1ccccc1)c1nnsc1S(=O)(=O)c1ccc(Cl)cc1`, the figure is -8.46%.

On to `CC(=O)c1ccc(NC(=O)CSc2nnc(NC(=O)Nc3ccccc3)s2)cc1`, for which the max response, negative = inhibition is 10.4%.
